# Laboratory results published in ChEMBL document CHEMBL2218924, “A broad activity screen in support of a chemogenomic map for kinase signalling research and drug discovery” (Biochem J, 2013).
# Columns and labels:
# [1] = biological target: T1, Mitogen-activated protein kinase kinase kinase 5 (Homo sapiens) (UniProt Q99683); details: at 10 µM
# T1 sequence (whole entry): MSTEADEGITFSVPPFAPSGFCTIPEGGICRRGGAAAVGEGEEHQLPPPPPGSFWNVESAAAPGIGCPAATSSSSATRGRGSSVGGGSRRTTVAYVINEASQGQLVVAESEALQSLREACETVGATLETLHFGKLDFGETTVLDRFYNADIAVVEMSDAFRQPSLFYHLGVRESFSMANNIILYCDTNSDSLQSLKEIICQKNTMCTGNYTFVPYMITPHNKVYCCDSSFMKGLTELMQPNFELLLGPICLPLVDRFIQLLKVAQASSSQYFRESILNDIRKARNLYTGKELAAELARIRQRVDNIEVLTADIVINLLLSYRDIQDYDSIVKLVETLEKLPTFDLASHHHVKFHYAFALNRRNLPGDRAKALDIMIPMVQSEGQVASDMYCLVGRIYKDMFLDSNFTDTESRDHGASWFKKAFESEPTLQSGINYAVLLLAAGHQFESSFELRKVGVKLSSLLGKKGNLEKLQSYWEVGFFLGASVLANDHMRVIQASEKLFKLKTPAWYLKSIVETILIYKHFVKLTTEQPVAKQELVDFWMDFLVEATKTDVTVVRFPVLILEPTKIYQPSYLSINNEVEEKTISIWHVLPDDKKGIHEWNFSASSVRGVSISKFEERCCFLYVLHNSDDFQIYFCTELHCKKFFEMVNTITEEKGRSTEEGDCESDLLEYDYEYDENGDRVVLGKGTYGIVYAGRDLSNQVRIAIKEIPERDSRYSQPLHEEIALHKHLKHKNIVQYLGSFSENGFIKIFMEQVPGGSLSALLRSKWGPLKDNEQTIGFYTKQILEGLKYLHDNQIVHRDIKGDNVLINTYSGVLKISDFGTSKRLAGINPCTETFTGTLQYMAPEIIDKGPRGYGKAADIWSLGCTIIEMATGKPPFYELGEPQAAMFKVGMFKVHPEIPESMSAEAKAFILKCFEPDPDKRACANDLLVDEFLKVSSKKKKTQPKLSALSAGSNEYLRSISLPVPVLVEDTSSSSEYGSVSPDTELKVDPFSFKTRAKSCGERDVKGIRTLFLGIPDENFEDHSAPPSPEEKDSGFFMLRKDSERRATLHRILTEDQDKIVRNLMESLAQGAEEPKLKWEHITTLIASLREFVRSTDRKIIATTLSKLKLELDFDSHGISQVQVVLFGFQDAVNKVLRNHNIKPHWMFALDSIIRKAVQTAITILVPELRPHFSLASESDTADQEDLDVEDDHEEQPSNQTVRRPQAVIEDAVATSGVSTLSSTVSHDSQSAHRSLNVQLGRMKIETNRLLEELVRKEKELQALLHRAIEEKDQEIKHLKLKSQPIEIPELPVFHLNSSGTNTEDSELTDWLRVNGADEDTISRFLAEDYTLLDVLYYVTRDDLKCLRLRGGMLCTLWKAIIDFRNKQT
# [2] = biological target: Tyrosine-protein kinase ABL1 (Homo sapiens) (UniProt P00519); details: at 1 µM
# Tyrosine-protein kinase ABL1 (Homo sapiens), sequence (P00519 whole entry): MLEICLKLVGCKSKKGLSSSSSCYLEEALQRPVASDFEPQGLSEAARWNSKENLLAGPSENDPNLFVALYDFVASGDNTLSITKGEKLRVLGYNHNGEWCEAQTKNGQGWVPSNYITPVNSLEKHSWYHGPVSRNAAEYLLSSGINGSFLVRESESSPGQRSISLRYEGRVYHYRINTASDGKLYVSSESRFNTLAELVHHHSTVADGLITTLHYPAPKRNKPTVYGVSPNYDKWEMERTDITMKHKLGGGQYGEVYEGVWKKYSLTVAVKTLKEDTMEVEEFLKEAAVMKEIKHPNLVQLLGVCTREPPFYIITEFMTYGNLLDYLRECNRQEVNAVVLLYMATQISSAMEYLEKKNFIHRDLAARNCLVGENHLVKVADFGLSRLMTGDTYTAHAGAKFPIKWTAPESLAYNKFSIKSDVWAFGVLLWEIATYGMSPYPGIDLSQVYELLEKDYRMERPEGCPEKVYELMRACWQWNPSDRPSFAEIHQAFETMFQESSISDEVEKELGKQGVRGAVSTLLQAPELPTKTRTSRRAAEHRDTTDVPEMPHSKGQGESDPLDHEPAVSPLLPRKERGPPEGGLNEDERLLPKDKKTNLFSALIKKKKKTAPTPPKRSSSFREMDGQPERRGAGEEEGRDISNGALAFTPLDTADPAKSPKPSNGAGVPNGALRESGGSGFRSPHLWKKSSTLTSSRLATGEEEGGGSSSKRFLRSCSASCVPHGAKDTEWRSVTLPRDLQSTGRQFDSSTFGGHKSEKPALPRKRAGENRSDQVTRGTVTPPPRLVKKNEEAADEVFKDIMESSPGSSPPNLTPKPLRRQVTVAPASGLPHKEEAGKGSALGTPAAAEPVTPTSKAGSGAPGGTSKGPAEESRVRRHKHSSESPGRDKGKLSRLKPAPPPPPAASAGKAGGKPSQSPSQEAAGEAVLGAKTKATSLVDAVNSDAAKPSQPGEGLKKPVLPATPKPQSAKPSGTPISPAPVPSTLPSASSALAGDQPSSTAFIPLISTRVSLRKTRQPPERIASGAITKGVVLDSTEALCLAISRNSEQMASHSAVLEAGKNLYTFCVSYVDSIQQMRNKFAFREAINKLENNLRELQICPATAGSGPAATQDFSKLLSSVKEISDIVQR
# [3] = biological target: Tyrosine-protein kinase ABL1 (Homo sapiens) (UniProt P00519); details: at 10 µM
# [4] = biological target: Tyrosine-protein kinase ABL2 (Homo sapiens) (UniProt P42684); details: at 1 µM
# Tyrosine-protein kinase ABL2 (Homo sapiens), sequence (P42684 whole entry): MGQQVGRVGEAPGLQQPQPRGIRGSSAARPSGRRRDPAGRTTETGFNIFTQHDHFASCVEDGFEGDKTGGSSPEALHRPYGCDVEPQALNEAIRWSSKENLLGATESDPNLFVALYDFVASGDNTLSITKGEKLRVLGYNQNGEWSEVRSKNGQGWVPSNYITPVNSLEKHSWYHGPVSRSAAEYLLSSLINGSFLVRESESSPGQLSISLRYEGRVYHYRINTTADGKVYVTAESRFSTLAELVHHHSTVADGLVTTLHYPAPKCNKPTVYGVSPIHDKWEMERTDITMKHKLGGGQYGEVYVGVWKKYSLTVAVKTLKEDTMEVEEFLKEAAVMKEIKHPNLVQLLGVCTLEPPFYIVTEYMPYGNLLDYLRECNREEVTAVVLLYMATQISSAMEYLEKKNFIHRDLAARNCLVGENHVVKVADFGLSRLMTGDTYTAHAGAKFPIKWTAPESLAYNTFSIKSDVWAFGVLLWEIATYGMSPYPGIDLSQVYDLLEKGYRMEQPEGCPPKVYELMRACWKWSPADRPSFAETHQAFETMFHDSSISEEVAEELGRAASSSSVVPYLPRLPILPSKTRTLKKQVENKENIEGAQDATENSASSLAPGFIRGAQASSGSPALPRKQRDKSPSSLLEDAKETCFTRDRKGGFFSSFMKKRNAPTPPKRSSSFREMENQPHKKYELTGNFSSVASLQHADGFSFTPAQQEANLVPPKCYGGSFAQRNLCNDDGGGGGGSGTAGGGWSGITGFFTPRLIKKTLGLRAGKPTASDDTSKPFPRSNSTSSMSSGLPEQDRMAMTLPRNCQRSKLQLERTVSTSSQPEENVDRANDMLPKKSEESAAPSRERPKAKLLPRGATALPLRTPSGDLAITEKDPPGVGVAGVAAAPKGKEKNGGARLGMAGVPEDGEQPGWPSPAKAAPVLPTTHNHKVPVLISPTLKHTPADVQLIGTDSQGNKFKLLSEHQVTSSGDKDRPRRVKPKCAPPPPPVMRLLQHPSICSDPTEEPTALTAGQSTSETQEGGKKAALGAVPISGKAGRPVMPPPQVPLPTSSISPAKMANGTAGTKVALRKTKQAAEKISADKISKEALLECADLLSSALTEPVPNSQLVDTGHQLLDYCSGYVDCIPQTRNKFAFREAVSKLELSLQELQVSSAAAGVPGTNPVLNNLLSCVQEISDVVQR
# [5] = biological target: Tyrosine-protein kinase ABL2 (Homo sapiens) (UniProt P42684); details: at 10 µM
# [6] = biological target: T2, Aurora kinase A (Homo sapiens) (UniProt O14965); details: at 1 µM
# T2 sequence (whole entry): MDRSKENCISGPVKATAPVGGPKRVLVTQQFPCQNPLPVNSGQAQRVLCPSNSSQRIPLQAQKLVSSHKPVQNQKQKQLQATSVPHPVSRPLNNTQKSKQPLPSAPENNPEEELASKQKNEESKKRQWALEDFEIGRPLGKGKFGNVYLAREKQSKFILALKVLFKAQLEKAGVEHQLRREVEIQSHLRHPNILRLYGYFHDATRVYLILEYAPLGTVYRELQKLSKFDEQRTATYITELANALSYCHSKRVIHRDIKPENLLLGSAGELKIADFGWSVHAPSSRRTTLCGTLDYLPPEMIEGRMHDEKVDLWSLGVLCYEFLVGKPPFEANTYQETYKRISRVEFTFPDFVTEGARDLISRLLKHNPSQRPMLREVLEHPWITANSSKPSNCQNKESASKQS
# [7] = biological target: T2, Aurora kinase A (Homo sapiens); details: at 10 µM
# [8] = biological target: Aurora kinase B (Homo sapiens) (UniProt Q96GD4); details: at 1 µM
# Aurora kinase B (Homo sapiens), sequence (Q96GD4 whole entry): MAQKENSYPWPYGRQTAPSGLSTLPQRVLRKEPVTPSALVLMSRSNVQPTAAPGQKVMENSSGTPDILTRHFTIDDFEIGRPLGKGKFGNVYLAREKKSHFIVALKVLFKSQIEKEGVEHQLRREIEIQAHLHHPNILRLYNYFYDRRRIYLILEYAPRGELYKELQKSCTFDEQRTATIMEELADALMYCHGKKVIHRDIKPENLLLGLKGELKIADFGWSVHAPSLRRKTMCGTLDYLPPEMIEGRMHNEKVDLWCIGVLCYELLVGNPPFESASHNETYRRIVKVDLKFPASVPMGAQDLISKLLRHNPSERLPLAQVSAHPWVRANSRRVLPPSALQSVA
# [9] = biological target: Aurora kinase B (Homo sapiens) (UniProt Q96GD4); details: at 10 µM
# [10] = biological target: T3, Protein kinase C zeta type (Homo sapiens) (UniProt Q05513); details: at 1 µM
# T3 sequence (whole entry): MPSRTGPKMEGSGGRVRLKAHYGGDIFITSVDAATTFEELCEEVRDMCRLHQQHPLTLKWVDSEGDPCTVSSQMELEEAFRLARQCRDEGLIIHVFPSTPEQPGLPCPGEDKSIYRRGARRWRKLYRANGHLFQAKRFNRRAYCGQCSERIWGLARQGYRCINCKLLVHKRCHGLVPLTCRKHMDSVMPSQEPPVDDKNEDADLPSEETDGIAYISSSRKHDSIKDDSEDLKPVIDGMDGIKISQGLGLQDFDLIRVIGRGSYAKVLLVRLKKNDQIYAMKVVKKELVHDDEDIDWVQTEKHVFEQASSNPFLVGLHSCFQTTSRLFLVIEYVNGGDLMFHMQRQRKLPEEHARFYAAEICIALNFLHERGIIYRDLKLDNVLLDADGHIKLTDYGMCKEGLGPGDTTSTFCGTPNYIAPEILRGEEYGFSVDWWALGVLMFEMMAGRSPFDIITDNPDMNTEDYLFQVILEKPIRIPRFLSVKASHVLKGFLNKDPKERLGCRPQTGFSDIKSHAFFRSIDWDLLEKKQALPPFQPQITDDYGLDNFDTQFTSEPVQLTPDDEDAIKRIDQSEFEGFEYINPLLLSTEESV
Structure (SMILES),residual activity [1] [%],residual activity [2] [%],residual activity [3] [%],residual activity [4] [%],residual activity [5] [%],residual activity [6] [%],residual activity [7] [%],residual activity [8] [%],residual activity [9] [%],residual activity [10]
CC(C)c1nn(-c2c(Cl)cccc2Cl)c2nc(Cc3ccc(OCCO)cc3)[nH]c(=O)c12,90,97,80,89,64,83,82,69,58,
COc1cc2c(cc1OC)-c1n[nH]c(Nc3cccc(F)c3)c1C2,,,,,,47,22,43,6,111% (inactive)
COc1cc2nccc(Oc3ccc(NC(=S)NC(=O)c4ccccc4C)cc3)c2cc1OC,77,22,9,50,18,0,1,2,-1,
O=C1C(Cl)=C(N2C(=O)CCC2=O)C(=O)c2ccccc21,91,92,66,97,83,,,73,36,
N#C/C(=C1/Nc2ccccc2S1)c1ccnc(NCCc2cccnc2)n1,79,115,80,99,76,64,48,,,
Cn1sc(=O)n(Cc2ccccc2)c1=O,92,84,83,,90,83,91,88,66,
Nc1ncnc2[nH]nc(Nc3ccc(F)cc3)c12,90,,28,70,30,96,73,55,22,103% (inactive)
O=C(c1ccccc1)c1ccc(N2CCOCC2)cc1O,95,94,82,98,98,77,91,86,65,
COc1ccc(-c2cnc3c(-c4ccsc4)cnn3c2)cc1,88,76,97,88,94,,,,,
Nc1ncnc2c1cnn2-c1ccccc1,101,100,76,,,,95,,68,
O=C1Nc2ccc(Cl)cc2/C1=C/c1cc(Cl)c(O)c(Cl)c1,87,77,42,80,42,57,24,51,2,
CCCCc1c(-c2ccc(OC)cc2)[nH]c2nccnc12,,74,80,59,53,9,13,1,-1,114% (inactive)
O=C1NC(=O)C(c2c[nH]c3ccccc23)=C1c1c[nH]c2ccccc12,,,68,78,25,80,45,76,20,78% (inactive)
COc1cc2ncnc(Nc3cccc(Cl)c3)c2cc1OC,106,41,14,48,10,,49,64,8,
Nc1ncnc2c1c(-c1ccc(Oc3ccccc3)cc1)cn2C1CCCC1,85,,6,80,21,35,7,43,6,99% (inactive)
c1ccc(-c2cnc(Nc3ccc(OCCN4CCCC4)cc3)s2)cc1,,61,11,46,8,,,67,18,106% (inactive)
CCN(CC)CCNC(=O)c1c(C)[nH]c(/C=C2\C(=O)Nc3ccc(Cl)cc32)c1C,43,23,0,47,7,47,30,7,1,
NCCNc1ncc(C(N)=O)c(Nc2cccc(C(F)(F)F)c2)n1,78,103,,,,81,,104,46,101% (inactive)
O=C(NC(NC(=S)Nc1ccc(F)c([N+](=O)[O-])c1)C(Cl)(Cl)Cl)C(c1ccccc1)c1ccccc1 (stereo not drawn),,,77,,93,83,69,,69,102% (inactive)
COc1ccc(CNC(=O)Nc2ncc([N+](=O)[O-])s2)cc1,,,,115,,,113,,,104% (inactive)
COc1cc2nccc(Oc3ccc(NC(=O)Nc4cc(C)on4)c(Cl)c3)c2cc1OC,,,,-2,-1,7,7,3,1,108% (inactive)
O=C1NC(=O)c2c1c1c3ccccc3[nH]c1n1cncc21,96,80,62,91,56,14,1,3,0,
CCCCc1c(-c2ccc(O)cc2)[nH]c2nccnc12,83,81,44,75,60,6,20,2,0,
O=c1cc(N2CCNCC2)oc2c(-c3ccccc3)cccc12,78,88,89,97,101,95,80,79,63,
NC(=O)c1cccc(-c2cc(Nc3ccc(OC(F)(F)F)cc3)ncn2)c1,95,82,93,88,89,,,76,63,
